Experimental data from publication PMC4336329 (PLoS ONE, 2015).
Out of some 310,000 compounds screened, about 14,000 (4.5%) showed an effect of 50% or more. Effects have a minus sign here. The full list was thinned out, with strong results kept by preference.

Target: human ether-à-go-go-related gene (hERG) potassium channel (human, UniProt Q12809)
Assay: primary screen, population patch clamp on CHO cells stably expressing hERG; higher = less effect of the substance
Method: Briefly, Chinese hamster ovary (CHO) cells stably expressing the hERG channel were dislodged from tissue culture flasks and dispensed into PPC plates. […] During the recording, background leak currents were estimated by a 100 ms step to -80 mV from an initial holding potential of -70 mV and subtracted from the subsequent current measurement. The campaign was conducted in two phases using slight differences in recording protocol. In the first phase, the initial voltage pulse used a 100 ms step to -30 mV from a holding potential of -70 mV, a 2 s conditioning step to +25 mV, and a 2 s test step to -30 mV. During the second phase of the screen, the potential during the conditioning step was raised to +45 mV. In both phases of the campaign, a secondary voltage pulse was applied using the same parameters as the second phase initial pulse. The initial and secondary pulses were applied in the absence of compound, and upon application of 1 μM and 10 μM test concentrations. […]
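Further: peak tail current of the secondary pulse compared with the same well before compound.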

human ether-à-go-go-related gene (hERG) potassium channel, sequence (Q12809 whole entry, looked up): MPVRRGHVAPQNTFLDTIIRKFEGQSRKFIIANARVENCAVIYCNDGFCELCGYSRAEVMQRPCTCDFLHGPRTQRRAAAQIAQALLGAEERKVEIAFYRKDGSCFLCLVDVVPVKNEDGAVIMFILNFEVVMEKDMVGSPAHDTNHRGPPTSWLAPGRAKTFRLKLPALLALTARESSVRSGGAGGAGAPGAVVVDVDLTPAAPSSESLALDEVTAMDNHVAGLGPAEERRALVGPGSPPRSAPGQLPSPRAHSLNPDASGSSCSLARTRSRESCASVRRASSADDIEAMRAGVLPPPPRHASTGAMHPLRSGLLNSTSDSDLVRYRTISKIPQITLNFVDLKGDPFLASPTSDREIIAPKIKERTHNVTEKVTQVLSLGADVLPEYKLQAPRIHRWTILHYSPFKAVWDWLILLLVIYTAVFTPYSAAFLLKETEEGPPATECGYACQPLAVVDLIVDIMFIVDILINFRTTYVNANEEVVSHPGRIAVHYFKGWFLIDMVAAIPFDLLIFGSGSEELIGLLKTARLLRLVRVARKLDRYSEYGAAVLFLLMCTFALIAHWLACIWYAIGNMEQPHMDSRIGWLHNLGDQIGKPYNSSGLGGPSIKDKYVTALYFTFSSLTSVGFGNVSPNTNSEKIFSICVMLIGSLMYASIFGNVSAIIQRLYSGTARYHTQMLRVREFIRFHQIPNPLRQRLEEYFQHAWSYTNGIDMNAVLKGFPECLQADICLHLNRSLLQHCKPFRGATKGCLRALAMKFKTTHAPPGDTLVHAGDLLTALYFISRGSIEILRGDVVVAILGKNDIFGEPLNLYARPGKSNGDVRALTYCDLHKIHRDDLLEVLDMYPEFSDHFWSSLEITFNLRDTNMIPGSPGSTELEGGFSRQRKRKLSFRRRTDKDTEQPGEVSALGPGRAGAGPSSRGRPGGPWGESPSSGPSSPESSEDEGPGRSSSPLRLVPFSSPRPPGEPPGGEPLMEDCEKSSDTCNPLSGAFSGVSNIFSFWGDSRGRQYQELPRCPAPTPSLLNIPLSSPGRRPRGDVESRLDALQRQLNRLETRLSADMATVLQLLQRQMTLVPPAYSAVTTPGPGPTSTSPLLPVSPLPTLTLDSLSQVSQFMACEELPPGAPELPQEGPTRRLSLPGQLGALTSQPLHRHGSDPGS

SMILES	hERG current change (%, negative = inhibition) at 10uM
O=C(Nc1ccccc1C(=O)NCCCn1ccnc1)c1ccc(Cl)cc1Cl	-47.1%
Cc1ccc(N2C(=O)C(CC(=O)Nc3cccc(F)c3)N(CCc3ccncc3)C2=O)cc1 (stereo not drawn)	-52.3%
Cc1csc(C(C#N)C(=O)c2cc3ccccc3o2)n1 (stereo not drawn)	-7.89%
C=CCn1c(=O)c2ccccc2n2c(SCC(=O)NC)nnc12	-1.24%
CCCCOC(=O)C1=C(C)Nc2ncnn2C1c1ccc(OC)c(OC)c1OC (stereo not drawn)	-18.3%
CCN(c1ccccc1)S(=O)(=O)c1cccc(C(=O)NCC2(N(C)C)CCCCC2)c1	-60.5%
CCOc1ccc(CN(C)CC(O)COC(c2ccc(OC)cc2)c2ccc(OC)cc2)cc1 (stereo not drawn)	-77.4%
CCN(Cc1ccc(OC)c(COC)c1)CC1CCCN(CCc2cccc(F)c2)C1 (stereo not drawn)	-67.7%
COc1cccc(S(=O)(=O)NC2CCN(C#N)C2)c1 (stereo not drawn)	9.23%
COCCCN1C(=O)c2ccc(C(=O)OCC(=O)N(C)c3ccccc3)cc2C1=O	2.63%
COc1cc(/C=N/NC(=O)c2ccccn2)ccc1OC(=O)c1ccccc1Br	-1.22%
CCOC(=O)C1CCN(CC(O)COc2ccc(C(=O)CC)cc2)CC1.Cl (stereo not drawn)	-68.5%
COc1ccc(C2c3ccc(O)cc3Oc3ncn(CCCO)c(=N)c32)cc1 (stereo not drawn)	-22.8%
C[C@H](NC(=O)c1ccco1)C(=O)N1CCCC1	21.7%
CCOC(=O)CSc1nnc(CNc2ccc(Cl)cc2)n1Cc1ccccc1	-21.8%
CC(=O)N1CCc2cc(Br)cc(S(=O)(=O)NCc3ccc(Cl)cc3)c21	-58.6%
CC(C)=C1C2CCC1C1C(=O)N(c3ccc(C)c(C)c3)C(=O)C21 (stereo not drawn)	3.55%
Cc1ccc(-c2noc(C3CCCN(C(=O)c4ccccc4Br)C3)n2)o1 (stereo not drawn)	-42.6%
CC1Cc2ccccc2N1C(=S)NC(=O)C1(C)CC1(Cl)Cl (stereo not drawn)	30.1%
CCCCOc1ccc(C(=O)N/C(=C/C=C/c2ccccc2)C(=O)NC)cc1	-75.2%
COc1ccccc1C1CCN(c2ccc(CO)cc2[N+](=O)[O-])CC1	4.52%
COC(=O)CN1C(=O)Nc2ccc(Br)cc2C1c1ccccc1 (stereo not drawn)	-14.6%

SMILES	hERG current change (%, negative = inhibition) at 10uM
CC(Oc1ccc(Br)cc1)C(=O)Nc1ccc(S(=O)(=O)N(C)C2CCN(C)CC2)cc1 (stereo not drawn)	-26.7%
Cc1c(S(=O)(=O)c2ccccn2)c(N)n(Cc2ccccc2)c1C	0.158%
N=c1c(C(=O)NCc2ccc(F)cc2)cc2c(=O)n3ccccc3nc2n1Cc1cccnc1	-76.2%
O=C(/C=C/c1cccc([N+](=O)[O-])c1)NCc1cccnc1	-14%
Cc1ccc2c(c1)C(=C(C#N)C#N)C(=O)N2CCN1CCOCC1	-38.6%
CCOc1ccc(NC(=O)CNC(=O)c2ccc([N+](=O)[O-])cc2)cc1	-7.46%
O=C(CN1CCCCC1)Nc1cccc(-n2cnnn2)c1	0.45%
O=S(=O)(c1ccc(Oc2ncnc3scc(-c4ccccc4)c23)cc1)N1CCOCC1	-0.503%
CCOC(=O)C(Cc1ccccc1)C(=O)Nc1cccc2ccccc12 (stereo not drawn)	-11.8%
COc1ccc(CCC(C)NCc2cccc(Br)c2)cc1 (stereo not drawn)	-64.6%
CN(C)c1ccc(/C=N/NC(=O)c2ccc3c(c2)OCCO3)cc1	9.93%
O=S(=O)(c1cccs1)N1CN(Cc2ccc(Cl)cc2)c2nc3ccccc3nc21	3.75%
Cc1ccc([N+](=O)[O-])cc1NC(=O)C(C)N1CCCCC1 (stereo not drawn)	30.2%
O=C(Nc1cc(C(F)(F)F)cc(C(F)(F)F)c1)c1ccc(Cn2cc(C(F)(F)F)ccc2=O)cc1	22%
COc1cccc(OC)c1C(=O)OCC(=O)N(c1ccccc1)C1CCCCC1	-4.4%
Cc1cccc(-n2cnc3cc(C(=O)N4CCCCC4)ccc32)c1	-21.3%
S=c1[nH]nc(-c2ccncc2)n1/N=C/C=C/c1ccccc1	8.71%
Nc1nonc1C(=O)NCCNc1ccc([N+](=O)[O-])cc1	-21.9%
CCOc1ccc(OCCN2CCCCC2)cc1.O=C(O)C(=O)O	-21.7%
O=C(CN1C(=O)NC2(CCc3ccccc32)C1=O)NCC(=O)Nc1ccc(F)cc1 (stereo not drawn)	1.09%
COC(=O)CCC(=O)Nc1ccccc1C(N)=O	23.1%
O=C(NC1CCC(O)CC1)c1ccc(-c2ccc([N+](=O)[O-])cc2)o1 (stereo not drawn)	-76.2%

SMILES	hERG current change (%, negative = inhibition) at 10uM
O=C(CC1NCCc2ccccc21)Nc1ccc(Oc2ccccc2)cc1 (stereo not drawn)	-15%
CC(=NCc1ccco1)c1c(O)n(-c2ccccc2)c(=O)[nH]c1=O	4.82%
CCOc1ccccc1N1CCN(C(=O)c2cc3cc(OC)ccc3[nH]2)CC1	-3.66%
CCC1C(=O)C(C)(C)C(=O)OC1c1ccc([N+](=O)[O-])cc1 (stereo not drawn)	-7.26%
S=C(NCc1cccnc1)Nc1cccc2ccccc12	-9.3%
O=C(CC1C(=O)NCCN1Cc1cccc(F)c1F)NC1CCCCCC1 (stereo not drawn)	-10.6%
COc1ccc(NC(=S)NC23CC4CC(CC(C4)C2)C3)cc1OC	3.45%
COCCCn1c(SCC(N)=O)nnc1-c1ccccc1	-0.75%
Cc1cccc(C(=O)N2CCN(c3ccc([N+](=O)[O-])c(NCc4ccco4)c3)CC2)c1	-34%
COc1ccc(-c2nnc(SCC(=O)Nc3cc(C)on3)o2)cc1	14.4%
CCOC(=O)Cc1csc(NC(=O)CSc2nnc(-c3ccncc3)n2Cc2ccco2)n1	-5.63%
O=c1cc(CSc2ccccc2)[nH]c2ccccc12	8.17%
Cc1ccc(/C=N/NC(=O)CSc2nc3ccccc3n2C)s1	-17.4%
COCCN(CCOC)C(=O)c1ccc(CSc2nc3ccccc3s2)cc1	-21.8%
Cc1cc(NC(=O)CSc2nc(=O)n(CCCN(C)C)c3c2CCCC3)no1	-7.06%
O=C(O)C1CCCN(S(=O)(=O)c2ccc(F)cc2)C1 (stereo not drawn)	20.4%
Cc1ccc(-c2ccc(=O)n(CC(=O)NCCCN3CCCCC3C)n2)cc1 (stereo not drawn)	-10.3%
CN(C)CC(O)COc1ccc(-c2ccc(C#N)cc2)cc1 (stereo not drawn)	-57.5%
COc1ccc(-c2c(-c3ccc(OCC(=O)NN)cc3O)n[nH]c2C(F)(F)F)cc1	-5.25%
O=C(N/N=C/c1cccnc1)c1ccc(NC(=O)c2ccc(F)cc2)cc1	8.2%
COC(=O)c1ccc(COC(=O)c2c(C)nn(Cc3ccccc3Cl)c2Cl)o1	10.9%
Cc1cc(C)cc(NC(=O)N2CCC(NC(=O)c3ccccc3C)CC2)c1	5.74%

SMILES	hERG current change (%, negative = inhibition) at 10uM
CN(Cc1nc(Cc2ccccc2F)no1)CC1(N2CCOCC2)CCCCC1	-62.8%
COc1ccc(NC2CCCN(Cc3cccc4cnccc34)C2)cc1 (stereo not drawn)	-18.5%
CN(C)c1ccc(/C=N/NC(=O)c2ccco2)cc1	1%
COc1ccc(CN(C)CCc2ccccn2)cc1OC.O=C(O)C(=O)O	-5.06%
COc1cc(C(=O)N/N=C/c2cc([N+](=O)[O-])cs2)cc(OC)c1OC	-8.26%
Cc1ccc(N(Cc2ccccc2)C(=O)c2ccc(F)c(S(=O)(=O)N3CCOCC3)c2)cc1	-82.7%
Cc1c(CN2CCC(CO)(Cc3ccccc3)CC2)c2ccccc2n1C	-37.8%
CN1CCN(c2nc(-c3ccccc3)ncc2S(=O)(=O)c2ccccc2)CC1	-63.2%
CC1CCN(C(=O)C2CCCN(c3ncnc4c3nc3n4CCCCC3)C2)CC1 (stereo not drawn)	-41.5%
COc1ccc(N2C(=O)CC(N3CCCC4CCCCC43)C2=O)cc1 (stereo not drawn)	1.28%
Cc1cccc2sc(N3CCN(C(=O)C4COc5ccccc5O4)CC3)nc12 (stereo not drawn)	-31.3%
Cc1cccc(N2CCN(C(=O)C3COc4ccccc4O3)CC2)c1C (stereo not drawn)	-17.4%
C=CCn1c(COc2ccc(OC)cc2)nnc1SC(C)C(=O)NC1CC1 (stereo not drawn)	-11.6%
Clc1ccc2c(c1)C1=C(C(c3ccncc3)O2)C(c2ccc(Br)cc2)n2ncnc2N1 (stereo not drawn)	4.44%
O=C1NC(=O)C(CCc2ccncc2)(c2ccccc2)C(=O)N1	5.76%
O=C(NC(Cc1c[nH]c2ccccc12)C(=O)O)/C(=C\c1ccccc1)NC(=O)c1ccccc1 (stereo not drawn)	9.54%
CCOC(=O)c1c(C)nsc1NC(=O)C1CCCCC1	17.3%
CCn1c2ccccc2c2cnc(N=CN(C)C)c(C#N)c21	-24%
CC(NC(=O)NCCCC(=O)O)(C(F)(F)F)C(F)(F)F	11.3%
COCCN(Cc1cc2cc3c(cc2nc1Cl)OCO3)C(=O)c1ccc(C)cc1	-53.2%
Cc1nn(C(=O)c2cccnc2)c(C)c1C	0.855%
